ADAM10 inh: inhibits human ADAM10; O14672; recombinant ADAM10, EDANS/DABCYL FRET peptide cleavage, 3 h; inhibition, % at 7 µM; 370,000 compounds, 0.62% hits;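 active = inhibition above a per-campaign cutoff equal to the mean of compounds falling between control-based bounds plus 3 SD, cut at about 20% in these data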;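 also: 0% = DMSO wells while the 100% control is not disclosed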
proKLK7 act: proKLK7 (human) activation, primary screen. activation, % at 7 µM. 370,000 compounds, 0.9% hits. purified proKLK7, EDANS-DABCYL substrate fluorescence; 100% is mature enzyme control, 0% vehicle. P49862;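 active = activation above the mean of all tested compounds plus 3 SD, computed per campaign excluding outliers beyond control limits, cut at about 13% in these data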
Target sequence (P49862 whole entry, looked up): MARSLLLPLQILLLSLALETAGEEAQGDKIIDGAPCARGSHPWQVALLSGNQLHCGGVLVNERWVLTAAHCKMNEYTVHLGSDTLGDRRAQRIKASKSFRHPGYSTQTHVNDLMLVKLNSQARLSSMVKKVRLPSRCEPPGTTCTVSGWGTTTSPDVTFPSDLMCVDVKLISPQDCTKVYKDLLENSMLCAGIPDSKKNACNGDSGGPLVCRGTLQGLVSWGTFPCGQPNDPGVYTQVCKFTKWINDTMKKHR
FAS-TE inh: inhibitors of human fatty acid synthase thioesterase domain; P49327; recombinant FAS-TE, OMFH fluorogenic substrate, fluorescence endpoint; inhibition, % at 15 µM; 360,000 compounds, 0.67% hits; AID 602261;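 active = compounds whose normalised, plate-corrected inhibition of enzyme fluorescence in the single-dose primary screen is 50% or more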;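 also: 0% = DMSO with enzyme and 100% = substrate without enzyme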
NR3A LBD binder: NR3A (human) ligand-binding domain modulation; 340,000 compounds, 2.5% hits; Tm shift relative to glycine control, % at 25 µM; AID 1259313; NR3A LBD differential scanning fluorimetry, Tm shift; 0% = protein alone, 100% = glycine-bound protein;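 active = melting temperature shift of at least 10% of the positive control shift, at one fixed dose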
ADAM17 inh: ADAM17 inhibition, QFRET primary screen. P78536. recombinant ADAM17, EDANS/DABCYL FRET peptide cleavage. inhibition, % at 6.95 µM. 370,000 compounds, 0.83% hits;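 active = inhibition above the mean of compounds lying between control limits plus 3 SD, set per campaign, cut at about 8.5% in these data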;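 also: 0% = DMSO-only wells as the low control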
* = called active by the depositor; i = inactive; nt = no result given. In the library only some 4.6% were active in any assay of this set; here they are far more common.

SMILES	ADAM10 inh	proKLK7 act	FAS-TE inh	NR3A LBD binder	ADAM17 inh
O=C(Nc1ccc2ccccc2c1)c1cccnc1	-2.7	-0.6	-0.8	-5.5	-3.2
CCc1ccc(N2CC(C(=O)Nc3ccc(OC)c(S(=O)(=O)N4CCOCC4)c3)CC2=O)cc1 (centres undefined)	0.4	0.7	-5.0	nt	0.8
Cc1ccc(C(=O)Nc2ccc(Nc3ccccc3)cc2)cc1C	19.8	0.4	19.8	6.5	5.2
COc1cc(Cl)ccc1OCc1cc(C(=O)N2C[C@H]3CC[C@H]2C3)no1	0.7	0.5	13.4	12.6*	-3.0
S=c1[nH]nc(COc2ccccc2)n1/N=C/C=C/c1ccccc1	-0.9	-0.8	-2.9	5.2	3.0
COc1ccc(NC(=O)N2CCCC(c3nc(-c4ccc(OC)cc4)no3)C2)cc1 (centres undefined)	8.0	0.4	9.2	-10.3	2.5
COC(=O)C(CC(=O)c1ccc(Cl)cc1)c1ccc(C)cc1 (centres undefined)	10.3	-0.2	16.7	15.0*	0.6
O=C(C1CCCN1S(=O)(=O)c1ccc(Br)s1)N1CCc2ccccc2C1 (centres undefined)	-1.6	-0.5	nt	nt	1.1
CNc1ccc2ncc(-c3ccc(OC)c(OC)c3)n2n1	i	45.0*	-7.1	nt	-218.1
O=C(Nc1ccccc1)c1ccc(-c2ccccc2)s1	-7.3	2.0	3.0	14.5*	0.6
CCN(CC)C(=O)CSc1nc2c(sc(=S)n2-c2ccccc2)c(=O)n1-c1ccccc1OC	3.9	-0.2	14.6	3.8	0.4
O=C(/C=C/Nc1ccc(F)cc1)c1ccco1	2.2	-0.6	-1.5	14.6*	0.6
COc1ccc(NC(=O)NNC(=O)CCn2nc(C)c([N+](=O)[O-])c2C)cc1OC	-2.5	0.7	nt	nt	0.3
COC(=O)N1C(=O)[C@@](c2ccccc2)(C2CCCC2)N1C(=O)OC	nt	nt	43.8	-0.3	nt
Cn1c2ccccc2c(=O)c2ccc(C#Cc3ccc(N)cc3)cc21	-83.5	-16.2	16.1	11.6*	-21.2
O=C(C(=O)N1CCC(CNC(=O)C2COc3ccccc3O2)CC1)c1cc2ccccc2o1 (centres undefined)	3.7	0.6	nt	nt	1.8
O=C(Nc1cccc(C(F)(F)F)c1)C1Cc2c(-c3ccc(Cl)cc3)ccnc2O1 (centres undefined)	16.2	-0.5	29.7	nt	7.0
COc1ccccc1Nc1ccc(Nc2ccccc2OC)nn1	3.5	0.2	-2.7	12.3*	-1.0
NC1=NC2(CCCCC2)N(c2ccc(F)cc2)C(N)=N1	-5.8	-0.1	-6.0	20.1*	-2.4
C=CCN1[C@H](C#N)[C@@H](c2ccc(C#Cc3cccnc3)cc2)[C@H]1CO	-72.2	0.1	nt	nt	-18.9
CCOC(=O)C1C(C(=O)OC)=C(c2ccc(OC)cc2)c2ccccc2N1S(=O)(=O)C(F)(F)F (centres undefined)	0.8	0.1	13.6	11.3*	0.8
COc1ccc(Cn2c(SCc3ccc(C)cc3)nc3cc(OC)c(OC)cc3c2=N)cc1Cl	-3.8	-0.1	31.0	1.9	1.6
C/C(=N\NC(=O)c1nnn(-c2nonc2N)c1CN(C)c1ccccc1)c1ccccc1O	-2.0	-4.1	31.3	13.9*	-0.8
CCOc1ccc(NC(=O)C(C)Oc2ccccc2C(=O)Nc2ccc(C)c(Cl)c2)cc1 (centres undefined)	14.4	-1.3	30.0	26.3*	3.2
CCCc1nc(SCC(=O)N2CCc3ccccc3C2)c2ccccc2n1	0.5	0.2	21.0	12.6*	-1.6
SMILES	ADAM10 inh	proKLK7 act	FAS-TE inh	NR3A LBD binder	ADAM17 inh
CN(C)c1ccc(/C=N/NC(=O)c2nnn(-c3nonc3N)c2COc2ccc(F)cc2)cc1	-12.7	-0.1	7.1	11.1*	-5.0
CCC(CC)NC(=O)O[C@H]1CC[C@@]23CCCN2C(=O)CCC[C@H]3[C@H]1C	5.2	nt	nt	nt	-2.2
O=C(Nc1ccc2c(c1)CCC2)c1cc(S(=O)(=O)Nc2ccc(F)cc2)c(Cl)cc1Cl	-3.8	0.3	19.9	31.1*	-2.3
CCOc1ccc(CCNC(=O)c2cc3ccsc3n2C)cc1OC	6.7	-0.1	nt	nt	5.8
N/C(=N\N=C\c1cccc([N+](=O)[O-])c1)c1nonc1N	5.0	-0.2	0.1	-0.1	2.9
CC(=O)c1ccc2c(c1)C1C=CCC1C(c1cc3c(cc1Br)OCO3)N2 (centres undefined)	-9.0	0.6	22.2	-7.3	-1.6
CCOC(=O)c1c(N)n(-c2ccc(N)cc2)c2nc3ccccc3nc12	-24.6	0.0	-11.0	-0.3	-7.7
O=[N+]([O-])c1ccc(Nc2c3ccccc3nc3ccccc23)cc1	i	8.6	27.5	5.4	-426.8
Cc1ccc(C)c(N2CCN(C(=O)CCc3nc(-c4cccc(Cl)c4)no3)CC2)c1	3.3	0.0	26.1	16.8*	-1.3
Clc1ccc(-c2nnc3n2N=C(c2ccc(-c4ccccc4)cc2)CS3)cc1	1.7	0.6	nt	nt	2.0
COc1ccc(/C=C/c2nc(-c3ccccc3O)n[nH]2)cc1	12.0	-0.3	2.7	39.8*	7.5
Cc1ccc(NC(=O)c2ccc(NC(=O)c3ccccc3)cc2)cc1C	-16.1	-0.1	3.7	17.0*	-1.9

Assay outcomes (PubChem BioAssay)
